# The list is not random: actives were taken first. Their share in the collection is about 0.58%.
# B2AR arrestin = recruits beta-arrestin to the human beta2-adrenergic receptor. P07550. beta-arrestin recruitment to beta2AR, cell-based reporter. Potency, µM (doses to about 46.1 µM), for inactives: at the highest dose activation, usual class: activators. hit rate 0.02% among 330,000;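 further: potency means the concentration at half of the fitted maximal effect; 0% = DMSO controls and full agonism = EC100 isoproterenol or metaproterenol; nearly all actives have a fitted effect of over 65% in size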
# PKM2 act = PKM2 (human) enzyme activation. P14618. hit rate 0.34% among 260,000. Potency, µM (titrated, usually from 57.5 µM), without a hit: top-dose activation, most hits filed as activators. purified PKM2, Kinase-Glo ATP luminescence, activation; response scale: 0% is enzyme alone, no compound; further: potency means the concentration at half of the fitted maximal effect; on the % scale 0 is the no-effect control and ±100 the full control effect; nearly all actives have a fitted effect of over 55% in size
# Target sequence (P14618 whole entry, looked up): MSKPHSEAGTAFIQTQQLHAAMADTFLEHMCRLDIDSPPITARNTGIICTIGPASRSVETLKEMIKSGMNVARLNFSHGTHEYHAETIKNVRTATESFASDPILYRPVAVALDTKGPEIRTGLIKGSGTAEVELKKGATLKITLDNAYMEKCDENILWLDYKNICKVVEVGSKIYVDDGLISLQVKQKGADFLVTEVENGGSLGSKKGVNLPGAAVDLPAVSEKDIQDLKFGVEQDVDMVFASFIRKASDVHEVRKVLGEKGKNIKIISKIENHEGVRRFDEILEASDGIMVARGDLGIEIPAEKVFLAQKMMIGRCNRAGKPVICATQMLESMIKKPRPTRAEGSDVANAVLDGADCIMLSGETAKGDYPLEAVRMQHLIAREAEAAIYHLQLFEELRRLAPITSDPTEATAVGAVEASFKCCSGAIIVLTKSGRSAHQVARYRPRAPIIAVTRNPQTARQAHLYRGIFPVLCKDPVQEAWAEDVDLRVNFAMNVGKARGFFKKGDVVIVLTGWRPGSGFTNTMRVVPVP
#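 Purified hPK-M2 (>95% pure) converted ADP (0.1 mM final) to ATP with 0.5 mM PEP in 50 mM imidazole pH7.2, KCl, MgCl2, Tween 20, BSA; 1 h at room temperature. ATP detected by Kinase-Glo luminescence.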
# Epigenetic derep = regulators of epigenetic silencing causing reporter derepression in mouse cells; Potency, µM (highest dose often 53.9 µM), without a hit: at the top dose GFP activation, most hits filed as activators; murine LDR cells, GFP reporter derepression, 30 h; AID 1865; hit rate 0.2% among 280,000; further: potency means the concentration at half of the fitted maximal effect; % of control where 0% means no effect; nearly all actives have a fitted effect of over 60% in size
#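 In this reporter-derepression format, murine cells bearing a silenced integrated CMV-GFP locus incubate with test compound (30 h, 37 C), then are washed and imaged; fluorescent objects of 20–120 um count as induced cells.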
# IL-2 act = IL-2 activation | AID 652025 | hit rate 0.065% among 360,000 | IL-2 activation reporter assay, cell-based qHTS; stimulated with anti-CD3/CD4/CD28 beads; in transgenic mouse T cells | activation, % (series mostly up to about 46 µM); in the data active means activation above about 50%; inconclusive means mostly about 30% to 49%; further: 0% is about no effect
#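 Readout: EGFP and DsRed signals by fluorescent plate cytometry. Unstimulated transgenic mouse T cells received compound 60 min before antibody-bead stimulation, then incubated 18 h at 37 degrees C.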
# PINK1 modulator = modulators of PINK1 expression. PINK1 immunofluorescence, high-content cytometry, 24 h. Potency, µM (highest dose often 76.6 µM), for inactives: at the top dose activation (PINK1 increase), actives largely listed as activators. hit rate 0.2% among 410,000. AID 624263; active means well fitted activation curve with a large enough effect; inconclusive means small, poorly fitted or top-dose-only effect; cell line not stated here; further: potency means the concentration at half of the fitted maximal effect; % of control where 0% means no effect; nearly all actives have a fitted effect of over 65% in size
#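 Decision-based qHTS: stable cells, 24 h exposure to five compound concentrations, CCCP as control. Fixed cells stained for PINK1 plus nuclear, mitochondrial and cell markers, cytometer read.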
# * = called active by the depositor; ? = inconclusive; / = no result given; [ ] = remark or other dose. Unless noted, the call rests on the fitted dose curve; in most records, active means well fitted curve in the direction sought with a large enough effect; inconclusive means small, poorly fitted or top-dose-only effect, or another doubt; inactive means no such curve, though single readings can be large; an effect the other way counts as inactive or inconclusive.
SMILES,B2AR arrestin,PKM2 act,Epigenetic derep,IL-2 act,PINK1 modulator
Cc1cccc(-n2c(/C=C/c3ccc([N+](=O)[O-])o3)nc3ccccc3c2=O)c1,0%,6%,0%,-1,10%
CN(C)c1ccc(N=Cc2c(O)n(CCC3=CCCCC3)c(=O)[nH]c2=O)cc1,-1%,-4%,?,206*,?
CCOC(=O)c1ccc(-[n+]2c(-c3ccccc3)cc(-c3ccccc3)cc2-c2ccccc2)cc1,-1%,/,/,-1,?
CC(=NCc1ccc2c(c1)OCO2)c1c(O)n(Cc2ccccc2)c(=O)[nH]c1=O,5%,25µM*,-1%,0,7%
O=C(CSc1ccc(-c2ccco2)nn1)Nc1ccccc1,0%,14µM*,0%,0,2%
CCOC(=O)c1c(C)n(Cc2ccc3c(c2)OCO3)c2ccc(O)cc12,0%,15%,-1%,-1,/
C/C=C1/C[N@@+]2(C)CC[C@]34C(=C(C=O)[C@H]1C[C@H]32)Nc1ccccc14,/,/,0%,/,/
N#Cc1cc(NC(=O)c2ccc(Cl)cc2)ccc1Sc1ccccc1,/,/,/,-1,25µM*
CCc1nnc(NC(=O)CSc2ccc(-c3ccco3)nn2)s1,0%,16µM*,0%,1,-1%
CCOC(=O)c1c(C)n(Cc2ccc(F)cc2)c2ccc(O)cc12,0%,11µM*,-1%,0,6%
O=C1C(Cl)=C(Cl)C(=O)C(Cl)=C1Cl,/,/,1%,/,/
COc1cc2c(cc1OC)[C@@H]1C(=O)c3ccc(OC)c(CC=C(C)C)c3OC1CO2 (stereo partly drawn),/,/,-2%,/,20µM*
CN1CC[C@]2(c3cccc(O)c3)Cc3nc4ccccc4cc3C[C@H]2C1,11µM*,-1%,-1%,/,/
COP(=S)(OC)Oc1ccc([N+](=O)[O-])cc1,/,/,0%,/,-1%
CC[C@]1(c2cccc(O)c2)CCCCN(C)C1,/,/,1%[16.9 µM],/,/
O=[N+]([O-])c1ccc(NCc2ccccc2)c2nonc12,0%,8%,22µM*,-5,40µM*
CC(=O)N1N=C(c2cccnc2)CC1c1ccccc1O (stereo not drawn),0%,5µM*,1%,2,0%
CCOc1ccc(-c2c(C)n(-c3ccc(OCC)cc3)c3[n+]2CCCCC3)cc1,0%,1%,1%,0,10µM*
CC(=O)[C@@H]1CC[C@H]2[C@@H]3CC[C@@H]4CC(=O)CC[C@]4(C)[C@H]3CC[C@]12C,/,/,1%,/,/
Cc1cccc(-n2c(/C=C/c3c(C)[nH]c4ccccc34)nc3ccccc3c2=O)c1,/,/,4µM*,/,26%
Cc1cccc(-n2c(/C=C/c3ccccc3O)nc3ccccc3c2=O)c1,/,/,1%,/,0%
Cn1c(NN=O)nc2ccccc21,-1%,-3%,11µM*,-4,-1%
S=P(Nn1cnnc1)(c1ccc(Br)cc1)c1ccc(Br)cc1,0%,28µM*,7%,0,1%
CC1(C)OC(c2ccccc2)=C/C(=C/C=C2C(=O)NC(=S)NC2=O)O1,0%,-22%,-4%,12,?
CC[C@@H](CO)NC(=O)[C@H]1C=C2c3cccc4c3c(cn4C)C[C@H]2N(C)C1,/,/,-1%,/,/
SMILES,B2AR arrestin,PKM2 act,Epigenetic derep,IL-2 act,PINK1 modulator
O=[N+]([O-])c1ccc(N2CCCCCC2)c2nonc12,-1%,-2%,/,-2,40µM*
CC(C)C1C(=O)N2CCC[C@H]2[C@]2(O)O[C@](NC(=O)[C@@H]3C=C4c5cccc6[nH]cc(c56)C[C@H]4N(C)C3)(C(C)C)C(=O)N12 (stereo partly drawn),/,/,1%,/,/
CCOc1ccccc1N=C1SCCCN1C,0%,-4%,2%,-4,5%[38.3 µM]
O=C1NC(=O)C(=Cc2ccc(-c3ccccc3[N+](=O)[O-])o2)C(=O)N1,0%,18µM*,?,-5,-1%
CCOC(=O)c1cccc(-[n+]2c(-c3ccccc3)cc(-c3ccccc3)cc2-c2ccccc2)c1,-1%,/,/,-1,25µM*
CCCCC/C=C\C/C=C\C/C=C\C/C=C\CCCC(=O)N[C@H](C)CO,/,/,-1%,/,/
N#CC(C#N)=NNc1ccc(OC(F)(F)F)cc1,/,12%,1%,/,/
Cc1[nH]n(-c2ccccc2)c(=O)c1C(c1ccc([N+](=O)[O-])cc1)c1c(C)[nH]n(-c2ccccc2)c1=O,0%,-22%,-1%,20,40µM*
O=c1c2ccccc2nc(/C=C/c2ccc([N+](=O)[O-])o2)n1-c1ccc(O)cc1,11%,4%,2%,?,40µM*
CCN(CCNc1ccc([N+](=O)[O-])c2cccnc12)S(=O)(=O)c1ccccc1,0%,-20%,?,0,40µM*
Cc1c(P(=S)(c2ccccc2)c2ccccc2)[n+]2ccccc2n1CCc1ccccc1,/,/,/,-1,25µM*
O=c1cc(C(F)(F)F)c2cc3c4c(c2o1)CCCN4CCC3,0%,-10%,7.1µM*,18,-1%
N[C@]1(C(=O)O)CC[C@@H](C(=O)O)C1 (racemic),/,/,2%,/,/
O=C(O)[C@@H]1Cc2[nH]cnc2C(c2cccnc2)N1 (stereo partly drawn),/,/,0%,/,/
CC(C)c1ccc2c(c1O)CCC1C3=C(CC[C@]21C)C(=O)OC3 (stereo partly drawn),/,/,2%,/,-1%
CCN(CC)c1ccc(N=Cc2c(O)n(CCC3=CCCCC3)c(=O)[nH]c2=O)cc1,0%,0%,22µM*,-2,?
CC(=O)N1N=C(c2c(O)n(C)c(=O)n(C)c2=O)CC1c1ccccc1 (stereo not drawn),0%,-4%,0%,1,-2%
Fc1ccc(C(OCCN2CCN(C/C=C/c3ccccc3)CC2)c2ccc(F)cc2)cc1,/,/,0%,/,/
C[C@H](N)C(=O)N[C@@H](C)C(=O)N[C@@H](Cc1ccccc1)C(=O)CCl,/,/,1%,/,/
N#CC(=Cc1ccc(O)c(O)c1)C(N)=S,/,/,1%,/,/
COC(=O)C1=C(c2ccc(OCc3ccccc3)cc2)C[C@@H]2CC[C@H]1N2C(=O)NCc1ccc(OC)c(OC)c1,18µM*,/,/,-3,-1%
CC(n1cc(C[C@H](N)C(=O)O)c2ccccc21)n1cc(C[C@H](N)C(=O)O)c2ccccc21,/,/,1%,/,/
CCOc1cccc(=NC2CCCCC2)c2c(C)n(C)c(C)c12,0%,-4%,0%,-1,16µM*
O=[N+]([O-])c1ccc(C(c2ccc([N+](=O)[O-])cc2)c2ccc([N+](=O)[O-])cc2)cc1,/,/,/,0,23%
O=c1[nH]c(=O)n(CCC2=CCCCC2)c(O)c1/C=N/Nc1ccccc1,0%,4%,1%,3,-1%
CC[C@]1(O)CC(O[C@@H]2CC(N(C)C)C(O)C(C)O2)c2c(cc3c(c2O)C(=O)c2c(O)cccc2C3=O)C1C(=O)OC (stereo partly drawn),/,/,6.3µM*,/,/
CN1/C(=C\C=C2C(=O)NC(=S)NC2=O)C(C)(C)c2ccccc21,0%,-4%,18µM*,25,35µM*

# Screening data (PubChem BioAssay)
